Data from the supplement of paper PMC4022240.
± gives the standard deviation.

T1: HaloTag-ATRX ADD domain (163-292)
T1 chain: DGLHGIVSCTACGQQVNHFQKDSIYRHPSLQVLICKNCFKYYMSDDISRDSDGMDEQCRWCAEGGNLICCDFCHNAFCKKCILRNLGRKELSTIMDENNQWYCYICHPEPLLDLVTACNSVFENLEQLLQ


Columns and labels:
Test in all cases: peptide microarray binding signal (635 nm), min-max normalized on array (fraction of array maximum); higher = stronger binding
[1] = molecular target: T1, HaloTag-ATRX ADD domain (163-292)
Procedure, shortened: (§1)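 Within each library, mean intensities of triplicate spots were min-max scaled to give the binding signal. The spots were histone 13-mer peptide–cellulose conjugates on nitrocellulose with a Cy3 tracer, blocked overnight at 4°C. They were then probed for 1 h at 4°C using biotin-labelled HaloTag reader fusions (10 nM to 1 μM) with streptavidin-Alexa Fluor 647 or rabbit histone antibodies (1:10,000 to 1:2,000) with anti-rabbit Alexa 647, and scanned at 635 nm for signal and 532 nm for misprints on an Axon GenePix 4000B.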

[2] = molecular target: HaloTag-ING2 PHD (mouse Ing2 200-280)
Procedure, shortened: as §1

[3] = molecular target: anti-H3K4me3 antibody ab8580
Procedure, shortened: as §1

[4] = molecular target: anti-H3K9me3 antibody ab8898
Procedure, shortened: as §1

[5] = peptide region: Unmod H2A variant, binder concentration: 50 nM
[6] = peptide region: Unmod H2A variant, binder concentration: 500 nM
[7] = peptide region: Unmod H2A variant, binder concentration: 10 nM
[8] = peptide region: Unmod H2A variant, binder concentration: 100 nM
[9] = peptide region: Unmod H2A variant, binder concentration: 1:2,000 dilution
[10] = peptide region: Unmod H2A variant, binder concentration: 1:10,000 dilution
[11] = peptide region: Unmod H2B variant, binder concentration: 1:2,000 dilution
[12] = peptide region: Unmod H2B variant, binder concentration: 1:10,000 dilution

Binder	peptide microarray binding signal [1, 5]	peptide microarray binding signal [1, 6]	peptide microarray binding signal [2, 7]	peptide microarray binding signal [2, 8]	peptide microarray binding signal [3, 9]	peptide microarray binding signal [3, 10]	peptide microarray binding signal [4, 9]	peptide microarray binding signal [4, 10]	peptide microarray binding signal ([1]; peptide region: Unmod H2B variant, binder concentration: 50 nM)	peptide microarray binding signal ([1]; peptide region: Unmod H2B variant, binder concentration: 500 nM)	peptide microarray binding signal ([2]; peptide region: Unmod H2B variant, binder concentration: 10 nM)	peptide microarray binding signal ([2]; peptide region: Unmod H2B variant, binder concentration: 100 nM)	peptide microarray binding signal [3, 11]	peptide microarray binding signal [3, 12]	peptide microarray binding signal [4, 11]	peptide microarray binding signal [4, 12]
VTIAQGGVLPNIQ [Unmod H2A variant V T I A Q G G V L P N I Q]	0.0238 ± 0.001	0.0447 ± 0.00046	0.0169 ± 0.00042	0.0193 ± 0.0019	0.00821 ± 0.007	0.00451 ± 0.0005	0.00338 ± 0.00037	0.00306								
RNDEELNKLLGGV [Unmod H2A variant R N D E E L N K L L G G V]	0.0156 ± 0.00038	0.0164 ± 0.00093	0.00412 ± 5.7e-05	0.00397 ± 0.0011	0.0091 ± 0.00022	0.00171 ± 3.3e-05	0.0018 ± 0.00014	0.00259 ± 6.1e-05								
LNKLLGGVTIAQG [Unmod H2A variant L N K L L G G V T I A Q G]	0.027 ± 0.0084	0.0141 ± 0.0028	0.00615 ± 0.00035	0.0259 ± 0.0025	0.00748 ± 0.0012	0.00177 ± 0.0002	0.0011 ± 4.3e-05	0.00138 ± 3.6e-05								
IQAVLLPKKTESH [Unmod H2A variant I Q A V L L P K K T E S H]	0.0353 ± 0.0028	0.0333 ± 0.018	0.0199 ± 0.00099	0.0828 ± 0.029	0.00283 ± 0.0019	0.00371 ± 0.00028	0.00285 ± 0.00015	0.0045 ± 0.00048								
RNDEELNKLLGRV [Unmod H2A variant R N D E E L N K L L G R V]	0.0189 ± 0.0014	0.00157 ± 0.00011	0.00269 ± 9.9e-05	0.0085 ± 0.00045	0.000189 ± 4.1e-06	0.0016 ± 9.6e-05	0.000604 ± 2e-05	0.00173 ± 3.3e-05								
PEVSSKGATISKK [Unmod H2B variant P E V S S K G A T I S K K]									0.0052 ± 0.00018	0.00605 ± 0.00026	0.003103 ± 3e-05	0.00468 ± 0.00025	0.00051 ± 1.5e-05	0.000742 ± 1.3e-05	0.000362 ± 1.3e-05	0.000634
RNDEELNKLLGKV [Unmod H2A variant R N D E E L N K L L G K V]	0.0192 ± 0.00022	0.024 ± 0.0011	0.00513 ± 0.00017	0.00907 ± 0.002	0.00181 ± 0.00069	0.00217 ± 3.9e-05	0.00159 ± 3.2e-05	0.001787 ± 1.7e-05								
GVLPNIQAVLLPK [Unmod H2A variant G V L P N I Q A V L L P K]	0.0417 ± 0.0058	0.0254 ± 0.026	0.0142 ± 0.0058	0.0437 ± 0.0091	0.000944 ± 0.00025	0.0081 ± 0.0012	0.00384 ± 0.00031	0.0113 ± 0.0018								
LNKLLGKVTIAQG [Unmod H2A variant L N K L L G K V T I A Q G]	0.0216 ± 0.0016	0.028 ± 0.0031	0.006087 ± 5.8e-05	0.032 ± 0.015	0.00715 ± 0.00038	0.00171 ± 3.3e-05	0.00115 ± 4.6e-05	0.001614 ± 1.6e-05								
LQLAIRNDEELNK [Unmod H2A variant L Q L A I R N D E E L N K]	0.0213 ± 0.0039	0.0279 ± 0.0038	0.005968 ± 4.9e-05	0.03182 ± 0.00024	0.0182 ± 0.0049	0.00422 ± 0.00051	0.00439 ± 0.00042	0.00588 ± 0.00021								
